Reference: PubChem BioAssay (NCI)
The panel holds about 83,000 compounds, 20% with a hit somewhere; the sample as a whole holds those more often.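 Percent growth is the endpoint: 0 to 100 indicates growth inhibition (40 means 60% inhibition), 0 means no net growth, and negative values indicate cell death.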 Active and inactive are the calls of the source. The calls were made as follows: active = growth percent below 10; inactive = the rest.

Each compound was assayed on DU-145 prostate (assay: NCI-60 one-dose screen, 48 h (100 = growth as untreated, 0 = no growth, -100 = all killed)). Settings: 10 µM unless noted.
`COC(=O)[C@@H]1CCCN1C(=O)[C@H]1CCCN1C(=O)[C@@H](Cc1c[nH]c2ccccc12)NC(=S)Nc1cc(C(F)(F)F)cc(C(F)(F)F)c1` was tested, and the growth was 57.7% (inactive).
`Cc1ccc(F)cc1NC(=O)c1cc(Cl)ccc1Nc1ccccc1` was tested, and the growth was 69.6% (inactive).
For `CC1=C(C(=O)OCC2CCN(C(=O)OC(C)(C)C)CC2)[C@@H](c2cccc(C#N)c2)C2=C(CC(C)(C)CC2=O)N1`, the growth was 38.5% (inactive).
In the case of `CCCCCCc1cc2cc(-c3csc(/C=C/c4ccccc4)n3)c(=O)oc2cc1O`, the growth is reported as 53.3% (inactive).
In the case of `COc1ccc(Br)c(/C=C2\SC(=Nc3ccc(O)cc3)NC2=O)c1`, the growth is reported as 98.1% (inactive).
`COc1ccc(Cn2c(Br)c3c(c2Br)-c2nc(N)sc2CC3)cc1` was tested, and the growth was 57% (inactive).
In the case of `COC(=O)c1cc2c(n1Cc1ccccc1)-c1oncc1CCC2`, the growth is reported as 102% (inactive).
With `CCOC(=O)c1sc(-c2ccc(OS(=O)(=O)c3ccccc3[N+](=O)[O-])c(C=O)c2)nc1C` the growth was 78.1% (inactive).
`Clc1ncccc1Nc1ccc2nnc(-c3ccncc3)n2n1` was tested, and the growth was 107% (inactive).
For `O=C1NC(=O)C(=Cc2cn(Cc3cn(Cc4ccc(Cl)cc4Cl)nn3)c3ccccc23)C(=O)N1`, the growth was 98.9% (inactive).
`CCCCCCn1c(=N)n(CC(O)COc2cccc(C)c2)c2ccccc21` (centres undefined) was tested, and the growth was -22.4% (active).
With `O=C(Nc1ncc(Cc2cccc(C(F)(F)F)c2)s1)C1COc2ccccc2O1` (centres undefined) the growth was 105% (inactive).
In the case of `CN1C(=O)N(C)C2C1NN=c1s/c(=C\c3ccc([N+](=O)[O-])cc3)c(=O)n12` (centres undefined), the growth is reported as 77.4% (inactive).
For `O=C(c1nc2ccccc2[nH]1)C1C(c2ccc(F)cc2)C2CC3CCCCC3N2[C@@]12C(=O)Nc1ccc(Cl)cc12` (some centres undefined), the growth was 60.5% (inactive).
`COc1ccc(/C=C/C(=O)c2ccc3cc(OC)c(OC)cc3c2)cc1OC` was tested, and the growth was 46.7% (inactive).
In the case of `O=c1oc2ccc(F)cc2c(=O)n1-c1ccc(Br)cc1F`, the growth is reported as 14.5% (inactive).
In the case of `COc1cc(/C=C2\CN(S(=O)(=O)c3ccccc3)C/C(=C\c3cc(CN4CCCC4)c(O)c(OC)c3)C2=O)cc(CN2CCCC2)c1O`, the growth is reported as -16.7% (active).
`CC(C)C[C@H](C(=O)N[C@@H](C)C(N)=O)N1CC=CCN(O)S1(=O)=O` was tested, and the growth was 128% [5 µM] (inactive).
`CN(C)CCCNCc1ccc(-c2ccc(F)c(Cl)c2)o1` was tested, and the growth was 19.7% (inactive).
For `O=c1oc2ccc(-c3ccc(F)cc3F)cc2c(=O)n1-c1cccc(C(F)(F)F)c1`, the growth was 20.1% (inactive).
With `O=C(N=Nc1c(O)[nH]c2ccccc12)c1oc2ccccc2c1CN1CCN(c2ccccc2)CC1` the growth was -34.2% (active).
`O=C(Nc1ccc(Br)cc1F)c1cc(F)ccc1O` was tested, and the growth was 15.4% (inactive).
`COc1cc(NC(=O)CCSc2nc3ccccc3c(=O)n2Cc2ccccc2)cc(OC)c1OC` was tested, and the growth was 97.5% (inactive).
For `O=C(Nc1ccc(I)cc1F)c1cc(F)ccc1O`, the growth was 15.1% (inactive).
In the case of `COc1nccc2cc3c(=O)n4c(cc5ccccc54)c(=O)n3c12`, the growth is reported as 111% (inactive).
With `O=C(COc1cc(O)c2c(=O)cc(-c3ccccc3)oc2c1)Nc1ccccc1` the growth was 81.5% (inactive).
For `O=c1oc2ccc(-c3ccc(F)cc3F)cc2c(=O)n1-c1ccc(Cl)c(C(F)(F)F)c1`, the growth was 21% (inactive).
In the case of `CCN1CCN(c2cc(C)c3cc(NC(=O)c4ccc(OC)c(OC)c4)ccc3n2)CC1`, the growth is reported as 34.5% (inactive).
With `COc1ccc(Cn2c(Br)c3c(c2-c2cc(OC)c(OC)c(OC)c2)CCc2sc(NC(C)=O)nc2-3)cc1` the growth was 66.7% (inactive).
`COc1ccccc1C(=O)O/N=C(\N)Cc1cccc2ccccc12` was tested, and the growth was 99.1% (inactive).
`O=C(Nc1ccc(Cl)cc1F)c1cc(I)ccc1O` was tested, and the growth was 31.9% (inactive).
With `O=C(O)CCC(=O)c1ccc(C2CCCCCC2)cc1` the growth was 108% (inactive).
In the case of `CCCCOCc1cc(CN2CCN(C)CC2)c(O)c2ncccc12`, the growth is reported as 63.9% (inactive).
`COC(=O)/C(CCC=C(C)C)=C1\[C@@H](OC(C)=O)C[C@@]2(C)[C@H]1C[C@@H](O)[C@H]1[C@@]3(C)CC[C@H](NCc4ccccc4)[C@@H](C)[C@@H]3CC[C@@]12C` was tested, and the growth was 74.8% (inactive).
`O=C(NC1C(O)OC(CO)C(O)C1O)NS(=O)(=O)c1ccc(Cl)cc1` (centres undefined) was tested, and the growth was 108% (inactive).
`O=C(Nc1ccc(Br)cc1F)c1cc(Cl)ccc1O` was tested, and the growth was 11.8% (inactive).
With `CCOC(=O)c1c(C=O)nc2ccccc2c1/C=C/c1ccc(Cl)cc1` the growth was 96.3% (inactive).
For `COc1cccc2cc(N(C)c3nc(C)nc4ccsc34)ccc12`, the growth was -4.03% (active).
`COc1cc(/C=C/C(=O)c2c(C)nc3ccccc3c2/C=C/c2ccccc2)cc(OC)c1OC` was tested, and the growth was -0.597% (active).
